BoNT A protease = BoNT/A light chain protease inhibitors, primary screen, biochemical, flow cytometry, MLPCN library | Botulinum neurotoxin type A light chain protease (Clostridium botulinum A str. ATCC 3502) | multiplex microsphere protease substrate cleavage | inhibition, % at 10 µM | 360,000 compounds, 0.17% hits | AID 588499, 2011; note: plate controls were buffer without enzyme for full effect and enzyme alone for no effect
Anthrax LF inh2 = Bacillus anthracis LF protease inhibitors, primary screen, biochemical, multiplex microsphere, MLPCN library; multiplex microsphere protease cleavage assay; inhibition, % at 10 µM; 360,000 compounds, 0.12% hits; AID 588501, 2011; note: plate controls were buffer without enzyme for full effect and enzyme alone for no effect
Target sequence (P15917 whole entry, looked up): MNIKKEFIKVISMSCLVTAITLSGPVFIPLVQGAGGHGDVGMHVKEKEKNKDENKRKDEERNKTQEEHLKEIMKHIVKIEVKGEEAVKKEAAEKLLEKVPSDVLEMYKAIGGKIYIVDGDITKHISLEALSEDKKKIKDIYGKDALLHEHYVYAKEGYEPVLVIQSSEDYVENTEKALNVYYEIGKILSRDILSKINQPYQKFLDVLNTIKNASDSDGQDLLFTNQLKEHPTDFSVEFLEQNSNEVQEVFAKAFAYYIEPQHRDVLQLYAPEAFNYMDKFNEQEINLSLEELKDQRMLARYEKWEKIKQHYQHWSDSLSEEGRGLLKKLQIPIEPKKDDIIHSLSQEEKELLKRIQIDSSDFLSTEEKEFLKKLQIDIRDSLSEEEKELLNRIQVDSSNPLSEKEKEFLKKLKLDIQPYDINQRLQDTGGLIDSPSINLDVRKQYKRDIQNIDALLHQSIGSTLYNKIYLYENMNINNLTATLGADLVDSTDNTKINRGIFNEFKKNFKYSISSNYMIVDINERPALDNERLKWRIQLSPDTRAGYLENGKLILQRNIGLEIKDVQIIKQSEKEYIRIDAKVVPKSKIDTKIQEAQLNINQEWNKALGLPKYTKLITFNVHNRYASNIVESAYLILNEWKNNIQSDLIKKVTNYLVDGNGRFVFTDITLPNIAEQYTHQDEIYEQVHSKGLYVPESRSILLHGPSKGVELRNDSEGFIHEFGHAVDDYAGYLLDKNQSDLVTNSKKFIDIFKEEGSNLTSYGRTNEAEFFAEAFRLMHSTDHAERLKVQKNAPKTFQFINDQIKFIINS
VHR inh abs = VHR1 phosphatase inhibitors, primary screen, biochemical, absorbance, uHTS | AID 1654, 2009 | 290,000 compounds, 0.52% hits | inhibition, % at 13.3 µM | Dual specificity protein phosphatase 3 (Homo sapiens), P51452 | recombinant VHR phosphatase, pNPP absorbance; in the data active = inhibition above about 50%
Bead autofluor = compound fluorescence in toxin protease inhibitor counterscreen; compound autofluorescence counterscreen, microsphere flow cytometry; stronger effect = higher value; fluorescence intensity (test concentration not listed); 360,000 compounds, 3.1% hits; AID 624483; in the data active = fluorescence intensity above about 16000; inconclusive = no clear call, values can overlap the other calls
MazF activator = activators of E. coli MazEF toxin-antitoxin RNase, primary screen, biochemical, fluorescence, uHTS; Endoribonuclease toxin MazF (Escherichia coli (strain K12)), P0AE70; FAM/BHQ RNA-DNA oligo cleavage fluorescence, 5 h; activation, % at 20 µM; 350,000 compounds, 0.32% hits; in the data active = activation above about 50%
BoNT F protease = BoNT/F light chain protease inhibitors, primary screen, biochemical, flow cytometry, MLPCN library. 360,000 compounds, 0.22% hits. Multiplex microsphere protease cleavage assay. inhibition, % at 10 µM. AID 588497, 2011. Botulinum neurotoxin type F light chain protease (Clostridium botulinum); in the data active = inhibition above about 35%, passing the limit was not always enough; inconclusive = no clear call, values can overlap the other calls; note: plate controls were buffer without enzyme for full effect and enzyme alone for no effect
Active calls of the source: *. Sampled rows, rich in hits. Any-hit rate of the full collection: about 4%. Cut-off read from the data, not from the text of the source, unless noted: active = inhibition above about 30%; inconclusive = no clear call, values can overlap the other calls; inactive = below that.

What do the screens show for `CO/N=C/c1ccc(N2CCCC2)c([N+](=O)[O-])c1`?
BoNT A protease: -0.3; Anthrax LF inh2: -2.4; VHR inh abs: 9.4; Bead autofluor: 4209; MazF activator: 1.1; BoNT F protease: -0.6

Results for Cc1ccc(C(=O)NNC(=O)c2ccc(SCC3CCCO3)c([N+](=O)[O-])c2)cc1 (stereo not drawn) ?
BoNT A protease: 0.1; Anthrax LF inh2: 0.4; VHR inh abs: -8.0; Bead autofluor: 10655; MazF activator: -12.9; BoNT F protease: 1.9

How did CCCCNc1oc(-c2ccc(OC)cc2)nc1S(=O)(=O)c1ccccc1 do in these assays?
BoNT A protease: -1.0; Anthrax LF inh2: -1.3; VHR inh abs: -19.1; Bead autofluor: 21088*; MazF activator: -5.3; BoNT F protease: -2.5

How did Nc1nnc(SCc2ccc(F)cc2Cl)s1 do in these assays?
BoNT A protease: 6.7; Anthrax LF inh2: 1.9; VHR inh abs: 9.9; Bead autofluor: 21708*; MazF activator: -0.8; BoNT F protease: 6.6

Results for CCC(=O)N1CCN(c2ccc(NC(=S)NC(=O)C(C)C)cc2)CC1 ?
BoNT A protease: -0.1; Anthrax LF inh2: -6.5; VHR inh abs: 17.4; Bead autofluor: 4480; MazF activator: -0.6; BoNT F protease: 2.7

Results for COc1cc(NC(=O)c2ccco2)c(C(=O)O)cc1OC ?
BoNT A protease: -2.2; Anthrax LF inh2: -2.8; VHR inh abs: 9.1; Bead autofluor: 23681*; MazF activator: -6.5; BoNT F protease: -2.1

How did Cc1ccc(CSc2nnc(C(F)(F)F)n2Cc2ccc(F)cc2)cc1 do in these assays?
BoNT A protease: 0.7; Anthrax LF inh2: 0.8; VHR inh abs: 32.9; Bead autofluor: 9775; MazF activator: -10.5; BoNT F protease: 7.1

Results for COc1ccc(CCC(=O)Nc2ccc(Br)cn2)cc1 ?
BoNT A protease: inconclusive; Anthrax LF inh2: -0.7; VHR inh abs: 13.6; Bead autofluor: 24589*; MazF activator: 3.6; BoNT F protease: -3.6

What do the screens show for `O=C(c1ccc(Cl)cc1)N1CCCOC1`?
BoNT A protease: -0.1; Anthrax LF inh2: -2.7; VHR inh abs: -5.1; Bead autofluor: 4054; MazF activator: -3.7; BoNT F protease: 9.1

How did COc1ccc(C(C)=O)cc1CC(C(=O)c1ccc(F)cc1)N(C)C (stereo not drawn) do in these assays?
BoNT A protease: 0.5; Anthrax LF inh2: -1.6; VHR inh abs: 37.3; Bead autofluor: 2155; MazF activator: -4.2; BoNT F protease: -0.5

What do the screens show for `CCn1nc(C)c(/C=C/C(=O)Nc2ccc(C)cc2C)c1C`?
BoNT A protease: 4.7; Anthrax LF inh2: 2.1; VHR inh abs: -14.0; Bead autofluor: 2035; MazF activator: -2.5; BoNT F protease: 38.8*

How did CCOC(=O)c1ccc(NC(=S)N2CCN(S(C)(=O)=O)CC2)cc1 do in these assays?
BoNT A protease: -0.6; Anthrax LF inh2: -3.0; VHR inh abs: 41.5; Bead autofluor: 16800*; MazF activator: 1.2; BoNT F protease: -1.4

How did COC(=O)c1ccccc1NC(=O)Nc1cc(C)cc(C)n1 do in these assays?
BoNT A protease: 4.0; Anthrax LF inh2: -1.3; VHR inh abs: -9.5; Bead autofluor: 21356*; MazF activator: -7.8; BoNT F protease: 5.6

How did COC(=O)C1=C(C)NC(C)=C(C(=O)OC)C1/C=C/c1ccccc1 do in these assays?
BoNT A protease: -1.7; Anthrax LF inh2: -1.9; VHR inh abs: 8.4; Bead autofluor: 20052*; MazF activator: -5.0; BoNT F protease: -4.3

Results for Cn1cccc1/C=C1\CCC/C(=C\c2cccn2C)C1=O ?
BoNT A protease: 5.9; Anthrax LF inh2: 1.3; VHR inh abs: 2.0; Bead autofluor: 6318; MazF activator: 863.0*; BoNT F protease: -4.4

Results for COCCn1c(SCC(=O)NC(=O)NC2CCCCC2)nc2ccccc2c1=O ?
BoNT A protease: 0.1; Anthrax LF inh2: -3.0; Bead autofluor: 3939; MazF activator: 1.6; BoNT F protease: 12.1

How did O=C1CCC(C(=O)OCC(=O)N2N=C3/C(=C\c4ccccc4)CCCC3C2c2ccccc2)N1 (stereo not drawn) do in these assays?
BoNT A protease: -0.6; Anthrax LF inh2: -0.1; Bead autofluor: 3808; MazF activator: 2.0; BoNT F protease: 1.5
